Test results taken from PubChem BioAssay (NCATS).
Several values for one entry are separate records, joined by “and”; a condition that tells them apart may be missing. Identical values can stand only once. Inconclusive results are not listed. Activity calls are given as the source filed them. Calls come from the whole dose curve; as a rule, active = well fitted inhibition curve with a large enough effect; inconclusive = small, poorly fitted or top-dose-only effect; inactive = flat fitted curve, though single readings scatter.

What was measured:
CRL-7250 = normal cell line; experiment: Cytotoxic Profiling of Annotated Libraries Using Quantitative High-Throughput Screening (AID 1296008); settings: Five cell lines viability, CellTiter-Glo ATP luminescence, 48-72 h; max response: stronger effect = lower value; for max response: % is set by controls: 0 for no effect and ±100 for the full control effect
Outline: (§1)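 Cells exposed to compounds for 48 or 72 hr at 37 degrees Celsius. Viability read as ATP-coupled luminescence with CellTiter-Glo after 10 min at room temperature.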

HEK293 = experiment: as above; settings: Five cell lines viability, CellTiter-Glo ATP luminescence, 48-72 h; max response: stronger effect = lower value
Outline: as §1

HaCat [1] = experiment: as above; settings: Five cell lines viability, CellTiter-Glo ATP luminescence, 48-72 h; max response: stronger effect = lower value
Outline: as §1

NIH3T3 = experiment: as above; settings: Five cell lines viability, CellTiter-Glo ATP luminescence, 48-72 h; max response: stronger effect = lower value
Outline: as §1

MCC-13 = experiment: qHTS assay to identify novel small-molecules to repurpose for Merkel cell carcinoma treatment (AID 1296009); settings: MCC and control cell lines, CellTiter-Glo viability, 72 h; series mostly up to 46 µM
Outline: (§2)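 Cells were treated for 72 hr at 37 degree celsius with compounds in 8- or 11-point dose response. Viability was read by CellTiter-Glo luminescence, normalized to no-cell (cytotoxicity) and DMSO controls.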

MCC-26 = experiment: as above; settings: MCC and control cell lines, CellTiter-Glo viability, 72 h; series mostly up to 46 µM
Outline: as §2

SC27B = experiment: qHTS profiling for inhibitors of Plasmodium falciparum proliferation (AID 504749); settings: P. falciparum in erythrocytes, SYBR Green DNA, 72 h; series mostly up to 28.7 µM
Outline: (§3)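 P. falciparum-infected erythrocytes (0.3% parasitemia, 2.5% hematocrit) incubated with compound 72 h at 37 C, 5% CO2. Parasite DNA detected by SYBR Green after lysis, overnight at room temperature; normalised to 0.29 uM artemisinin and DMSO.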

W2 = experiment: as above; settings: P. falciparum in erythrocytes, SYBR Green DNA, 72 h; series mostly up to 28.7 µM
Outline: as §3

HACAT [2] = experiment: qHTS assay to identify novel small-molecules to repurpose for Merkel cell carcinoma treatment (AID 1296009); settings: MCC and control cell lines, CellTiter-Glo viability, 72 h; series mostly up to 44.8 µM
Outline: as §2

PC49 = experiment: qHTS profiling for inhibitors of Plasmodium falciparum proliferation (AID 504749); settings: P. falciparum in erythrocytes, SYBR Green DNA, 72 h; series mostly up to 28.7 µM
Outline: as §3

P93_24 = experiment: as above; settings: P. falciparum in erythrocytes, SYBR Green DNA, 72 h; series mostly up to 28.7 µM
Outline: as §3

P94_40 = experiment: as above; settings: P. falciparum in erythrocytes, SYBR Green DNA, 72 h; series mostly up to 28.7 µM
Outline: as §3

PAD = experiment: as above; settings: P. falciparum in erythrocytes, SYBR Green DNA, 72 h; series mostly up to 28.7 µM
Outline: as §3

PC15 = experiment: as above; settings: P. falciparum in erythrocytes, SYBR Green DNA, 72 h; series mostly up to 28.7 µM
Outline: as §3

PC26 = experiment: as above; settings: P. falciparum in erythrocytes, SYBR Green DNA, 72 h; series mostly up to 28.7 µM
Outline: as §3

TAB109 = experiment: as above; settings: P. falciparum in erythrocytes, SYBR Green DNA, 72 h; series mostly up to 28.7 µM
Outline: as §3

TAB113 = experiment: as above; settings: P. falciparum in erythrocytes, SYBR Green DNA, 72 h; series mostly up to 28.7 µM
Outline: as §3

TAB165 = experiment: as above; settings: P. falciparum in erythrocytes, SYBR Green DNA, 72 h; series mostly up to 28.7 µM
Outline: as §3
Note: nearly all actives have a fitted effect of over 60% in size.
Potency is the fitted concentration of half-maximal effect.

CN1CCN(C2=Nc3cc(Cl)ccc3Nc3ccccc32)CC1
inactive: max response (CRL-7250) -7.49% and -17.9% | max response (HaCat [1]) 2.26% | outcome (NIH3T3) | Potency (MCC-13) | Potency (MCC-26)
active: Potency (HEK293) 13.3 µM

CN(C)CCCN1c2ccccc2CCc2ccc(Cl)cc21
inactive: Potency (SC27B) | max response (CRL-7250) -24.3% | outcome (HaCat [1]) | max response (NIH3T3) -22.1% | outcome (HACAT [2]) | Potency (MCC-13) | Potency (MCC-26)
active: Potency (W2) 1.9 µM | Potency (HEK293) 13.2 µM and 8.41 µM

O=c1[nH]cc(F)c(=O)[nH]1
inactive: Potency (PC49) | Potency (MCC-13) | Potency (MCC-26)
active: Potency (HEK293) 11.8 µM | Potency (NIH3T3) 3.76 µM and 2.96 µM

CCOC(=O)c1ncn2c1CN(C)C(=O)c1cc(F)ccc1-2
inactive: Potency (P93_24) | Potency (P94_40) | Potency (PAD) | Potency (PC15) | Potency (PC26) | Potency (PC49) | Potency (SC27B) | Potency (TAB109) | Potency (TAB113) | Potency (TAB165) | Potency (W2)

CN1CCN2c3ccccc3Cc3ccccc3C2C1 (configuration not stated)
inactive: Potency (P93_24) | Potency (P94_40) | Potency (PAD) | Potency (PC15) | Potency (PC26) | Potency (PC49) | Potency (SC27B) | Potency (TAB109) | Potency (TAB113) | Potency (TAB165)

O=C1c2c(O)ccc(O)c2C(=O)c2c(NCCNCCO)ccc(NCCNCCO)c21
active: Potency (P93_24) 1.78 µM | Potency (P94_40) 1.58 µM | Potency (PAD) 2 µM | Potency (PC26) 6.42 µM | Potency (SC27B) 3.16 µM | Potency (TAB109) 2.24 µM | Potency (TAB113) 3.55 µM | Potency (TAB165) 2 µM | Potency (W2) 1.81 µM | Potency (CRL-7250) 4.18 µM and 1.68 µM | Potency (HEK293) 37.2 nM and 15 nM | Potency (HaCat [1]) 264 nM | Potency (NIH3T3) 59 nM and 21.1 nM | Potency (MCC-13) 935 nM and 750 nM | Potency (MCC-26) 1.87 µM and 596 nM
inactive: Potency (PC49)
